Assay results published in PubChem BioAssay (NCATS).
Results filed as inconclusive are left out. A call without a number means that no potency is given here. Activity calls are given as the source filed them. The call rests on the fitted dose curve; tested in HEK293 reporter line.

Assay: qHTS for Inhibitors of the Functional Ribonucleoprotein Complex (vRNP) of Lassa (LASV) Arenavirus: LASV Primary Screen - GLuc reporter signal (AID 1347082); further: nearly all actives have a fitted effect of over 60% in size
Settings: LASV minigenome vRNP, Gaussia luciferase reporter; series mostly up to 57.5 µM
Potency means the concentration at half of the fitted maximal effect.

**Q.** For `OCCn1cc(-c2cnc3nnn(Cc4ccc5ncccc5c4)c3n2)cn1`, which Potency is on record?
**A.** Its Potency is “inactive”.

**Q.** With `CCn1cc(C(=O)O)c(=O)c2cc3c(cc21)OCO3` as the compound, how does the Potency read?
**A.** Its Potency is “inactive”.

**Q.** With `CN1CC[C@@H](c2c(O)cc(O)c3c(=O)cc(-c4ccccc4Cl)oc23)[C@@H](O)C1` as the compound, how does the Potency read?
**A.** Its Potency is 544 nM (active).

**Q.** For `O=C(C=Cc1cccnc1)NCCCCC1CCN(C(=O)c2ccccc2)CC1`, which Potency is on record?
**A.** The Potency was 68.5 nM (active).

**Q.** Which Potency does the source give for `CC(C)c1ccc2c(c1)c(SC(C)(C)C)c(CC(C)(C)C(=O)O)n2Cc1ccc(Cl)cc1` here?
**A.** Its Potency is 12200 nM (active).

**Q.** Which Potency does the source give for `Cc1cccc(-c2nn(C(=S)Nc3ccccc3)cc2-c2ccnc3ccccc23)n1` here?
**A.** The Potency was “inactive”.

**Q.** With `Cc1cc(SCc2sc(-c3ccc(C(F)(F)F)cc3)nc2C)ccc1OCC(=O)O` as the compound, how does the Potency read?
**A.** Its Potency is “inactive”.

**Q.** For `COC(=O)c1c(Cl)c(Cl)c(C(=O)OC)c(Cl)c1Cl`, which Potency is on record?
**A.** Its Potency is “inactive”.

**Q.** Which Potency does the source give for `COc1cccc(OC)c1-c1cc(C(=O)NC2(C(=O)O)C3CC4CC(C3)CC2C4)nn1-c1ccnc2cc(Cl)ccc12` (stereo not given) here?
**A.** Its Potency is “inactive”.

**Q.** With `COc1cc2nc(-c3ccc(N4CCN(C)CC4)cc3)nc(NCCN3CCOCC3)c2cc1OC` as the compound, how does the Potency read?
**A.** Its Potency is 685 nM (active).

**Q.** With `OCCC#Cc1nc(-c2ccc(F)cc2)c(-c2ccncc2)n1CCCc1ccccc1` as the compound, how does the Potency read?
**A.** Its Potency is “inactive”.

**Q.** For `CC(C)(Sc1ccc(CCN(CCCCC2CCCCC2)C(=O)NC2CCCCC2)cc1)C(=O)O`, which Potency is on record?
**A.** Its Potency is “inactive”.

**Q.** For `Cc1[nH]nc2ccc(-c3cncc(OC[C@@H](N)Cc4ccccc4)c3)cc12`, which Potency is on record?
**A.** The Potency was 432 nM (active).

**Q.** For `Fc1cc(Br)ccc1CBr`, which Potency is on record?
**A.** Its Potency is “inactive”.

**Q.** With `CCN(CC)CCCCNc1ncc2cc(-c3cc(OC)cc(OC)c3)c(NC(=O)NC(C)(C)C)nc2n1` as the compound, how does the Potency read?
**A.** Its Potency is “inactive”.

**Q.** Which Potency does the source give for `OC[C@H](Cc1ccccc1)Nc1nc(Oc2ccc3c(c2)CCC3)nc2c1ncn2Cc1ccc(-c2ccccc2)cc1` here?
**A.** Its Potency is “inactive”.

**Q.** For `C[C@@H](N)C(=O)O`, which Potency is on record?
**A.** The Potency was “inactive”.

**Q.** Which Potency does the source give for `O=C(O)CCC1CCC(c2cc(F)ccc2F)(S(=O)(=O)c2ccc(Cl)cc2)CC1` (stereo not given) here?
**A.** Its Potency is “inactive”.

**Q.** For `O=C(O)CC(O)C(=O)O` (stereo not given), which Potency is on record?
**A.** The Potency was “inactive”.

**Q.** For `C=C1C(=CC=C2CCCC3(C)[C@@H]([C@H](C)C=CC=CC(O)(CC)CC)CC[C@@H]23)C[C@@H](O)C[C@@H]1O` (stereo not given in full), which Potency is on record?
**A.** The Potency was “inactive”.

**Q.** With `COc1nc(-c2ccc3c(c2)OCO3)n(-c2ccc(NC(=O)CSc3ccccc3)cc2)n1` as the compound, how does the Potency read?
**A.** The Potency was “inactive”.

**Q.** Which Potency does the source give for `Cc1cc2c(cc1C1(c3ccc(C(=O)O)cn3)CC1)C(C)(C)CCC2(C)C` here?
**A.** The Potency was “inactive”.

**Q.** With `CC(C)Oc1cc(Nc2nc(N[C@@H](C)c3ccc(F)cn3)ncc2Cl)[nH]n1` as the compound, how does the Potency read?
**A.** Its Potency is “inactive”.

**Q.** For `Fc1ccc(Cl)cc1-c1nc(Nc2ccncc2)c2nccnc2n1`, which Potency is on record?
**A.** Its Potency is “inactive”.

**Q.** With `COc1c(Cl)cc2c([nH]c3cnccc32)c1NC(=O)c1cccnc1C` as the compound, how does the Potency read?
**A.** Its Potency is “inactive”.

**Q.** With `CCC(C(=O)O)c1ccc(N2Cc3ccccc3C2=O)cc1` (stereo not given) as the compound, how does the Potency read?
**A.** Its Potency is “inactive”.

**Q.** With `O=C(C=Cc1ccc(/C=C/C(=O)Nc2ccc(C3=NCCN3)cc2)cc1)Nc1ccc(C2=NCCN2)cc1` as the compound, how does the Potency read?
**A.** Its Potency is “inactive”.

**Q.** Which Potency does the source give for `Cc1cn(-c2cc(NC(=O)c3ccc(C)c(Nc4nccc(-c5cccnc5)n4)c3)cc(C(F)(F)F)c2)cn1` here?
**A.** Its Potency is “inactive”.

**Q.** Which Potency does the source give for `CCN(CC)CCn1c(=O)c(Cc2ccc(OC)cc2)nc2ccccc21` here?
**A.** Its Potency is “inactive”.

**Q.** Which Potency does the source give for `Nc1nc(-c2nn(Cc3ccccc3F)c3ncccc23)nc(N)c1N1CCOCC1` here?
**A.** Its Potency is “inactive”.

**Q.** For `CCOc1cc2ncc(C#N)c(Nc3ccc(F)c(Cl)c3)c2cc1NC(=O)C=CCN(C)C`, which Potency is on record?
**A.** Its Potency is 10900 nM (active).

**Q.** With `CCN1CCc2nc(N)oc2CC1` as the compound, how does the Potency read?
**A.** The Potency was “inactive”.

**Q.** With `Cc1ccc(F)c(NC(=O)Nc2ccc(-c3cccc4[nH]nc(N)c34)cc2)c1` as the compound, how does the Potency read?
**A.** The Potency was “inactive”.

**Q.** For `Cn1c(Nc2ccc(C(F)(F)F)cc2)nc2cc(Oc3ccnc(-c4ncc(C(F)(F)F)[nH]4)c3)ccc21`, which Potency is on record?
**A.** Its Potency is 21700 nM (active).

**Q.** With `c1ccc2occc2c1` as the compound, how does the Potency read?
**A.** The Potency was “inactive”.

**Q.** Which Potency does the source give for `COc1ccc(C=Cc2cc(OC)c(OC)c(OC)c2)cc1O` here?
**A.** The Potency was “inactive”.

**Q.** With `CC1(C)Cc2c(-c3ccccc3)c(-c3ccc(Cl)cc3)c(CC(=O)O)n2C1` as the compound, how does the Potency read?
**A.** Its Potency is “inactive”.

**Q.** Which Potency does the source give for `O=[N+]([O-])c1cccc(S(=O)(=O)NCCNS(=O)(=O)c2cccc([N+](=O)[O-])c2)c1` here?
**A.** The Potency was “inactive”.

**Q.** Which Potency does the source give for `C[C@@H]1CN(c2c(F)c(N)c3c(=O)c(C(=O)O)cn(C4CC4)c3c2F)C[C@H](C)N1` here?
**A.** Its Potency is “inactive”.

**Q.** For `Nc1cc(C(F)(F)F)c(-c2cc(N3CCOCC3)nc(N3CCOCC3)n2)cn1`, which Potency is on record?
**A.** Its Potency is 1930 nM (active).
